The list is not random: actives were taken first. Their share in the collection is about 18%.
CtBP-E1A inh: CtBP/E1A binding inhibition; AlphaScreen GST-E1A/His-CtBP binding, 1536-well; stronger effect = lower value; activity change, % (concentration not given with the values); hit rate 0.49% among 340,000; AID 651724; in the data active = activity change below about -65%; inconclusive = mostly about -30% to -63%
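AlphaScreen with 125 nM GST-E1A and 125 nM His-CtBP (5X stocks) in Tris pH 8.0, 300 mM NaCl, BSA, Tween 20, TCEP. Compounds preincubated 2 h at 37 deg C, then glutathione donor/nickel acceptor beads added for 1 h at 37 deg C in dark.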
Six1-Eya2 blk: blocks human Six1 binding to Eya2; activity change, % (concentration not given with the values); hit rate 0.56% among 360,000; AlphaScreen GST-Six1/His-Eya2 binding, biochemical; stronger effect = lower value; in the data active = activity change below about -65%; inconclusive = mostly about -30% to -63%
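Six1/Eya2 binding was read as AlphaScreen signal after compounds were pinned into GST-Six1 plus His-tagged Eya2 (5X stock 250/500 nM) in pH 8.0 Tris/NaCl/TCEP buffer, beads added, then incubated 1 h, 37 C, dark.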
IL-1B inflam inh: blocks inflammasome-driven IL-1 beta release. activity change, % at 57.5 µM. THP-1 LPS/ATP IL-1B secretion, AlphaLISA, 16 h; stronger effect = lower value. hit rate 4.7% among 360,000. AID 743279; in the data active = activity change below about -50%; inconclusive = mostly about -30% to -49%
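Secreted IL-1B measured by AlphaLISA bead assay after 16 h compound exposure of THP-1 cells; compounds (final up to 57.5 uM) added 1 h before LPS (250 ng/mL) and ATP (1.25 mM) stimulation; lower signal means less secretion.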
TDP1 cell noCPT: qHTS for Inhibitors of human tyrosyl-DNA phosphodiesterase 1 (TDP1): qHTS in cells in absence of CPT | DT40 Tdp1-/- hTDP1 cells, no CPT, ATP luminescence, 48 h | Potency, µM (top dose mostly 46.2 µM), without a hit: top-dose activity change, negative = growth inhibition, most hits filed as inhibitors | hit rate 15% among 420,000 | AID 686978, 2013; note: potency is the fitted concentration of half-maximal effect; nearly all actives have a fitted effect of over 55% in size
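Luminescent ATP content (CellTiter-Glo) served as the growth readout. Knockout chicken DT40 cells expressing human TDP1 were exposed to compounds without camptothecin for a minimum 48 hr at 37 °C.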
DT40 TDP1 CPT: DT40-hTDP1 cell growth loss with CPT | chicken DT40 Tdp1-/-;hTDP1 cells + 20 nM CPT, ATP luminescence, 48 h | Potency, µM (doses to about 46.2 µM), for the others: top-dose activity change, negative = growth inhibition, hits mostly inhibitors | hit rate 12% among 420,000 | AID 686979; note: potency is the fitted concentration of half-maximal effect; nearly all actives have a fitted effect of over 55% in size
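Cell growth measured by CellTiter-Glo luminescence after a minimum 48 h, 37 C compound exposure with 20 nM CPT in Tdp1-knockout DT40 cells stably expressing hTDP1, seeded 400/well; qHTS titration format.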
TDP1 inh: blocks human tyrosyl-DNA phosphodiesterase 1 | Q9NUW8 | recombinant TDP1, AlphaScreen DNA substrate cleavage | Potency, µM (titrated, usually from 130 µM), for the others: at the top dose activity change, negative = inhibition, usual class: inhibitors | hit rate 0.28% among 350,000; note: potency is the fitted concentration of half-maximal effect; nearly all actives have a fitted effect of over 40% in size
Target sequence (Q9NUW8 whole entry, looked up): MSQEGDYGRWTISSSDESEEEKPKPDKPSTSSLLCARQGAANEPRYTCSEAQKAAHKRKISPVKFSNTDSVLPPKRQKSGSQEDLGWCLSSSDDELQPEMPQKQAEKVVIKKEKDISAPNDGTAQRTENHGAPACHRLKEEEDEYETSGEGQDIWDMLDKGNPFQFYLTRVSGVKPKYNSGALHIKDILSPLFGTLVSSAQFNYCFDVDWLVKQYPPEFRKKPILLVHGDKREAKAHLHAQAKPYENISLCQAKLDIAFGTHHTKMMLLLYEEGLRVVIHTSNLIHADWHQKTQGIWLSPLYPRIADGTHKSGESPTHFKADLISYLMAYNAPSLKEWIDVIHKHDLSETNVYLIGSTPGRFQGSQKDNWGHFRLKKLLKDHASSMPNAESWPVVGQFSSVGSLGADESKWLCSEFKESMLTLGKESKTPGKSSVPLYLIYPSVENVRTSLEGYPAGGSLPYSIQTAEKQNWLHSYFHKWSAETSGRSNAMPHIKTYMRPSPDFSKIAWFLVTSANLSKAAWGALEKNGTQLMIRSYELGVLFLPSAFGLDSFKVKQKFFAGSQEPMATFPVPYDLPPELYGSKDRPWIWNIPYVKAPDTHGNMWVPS
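E. coli-derived human Tdp1, 1 nM final. Cpd preinc 15 min RT; substrate 15 nM final, 5 min RT; AS bead mix 10 ug/ml final, 10 min RT. Signal loss = tyrosine-FITC cleavage. No-enzyme wells = max signal.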
Starred values were filed as active, the others as inactive; ? = inconclusive; . = no result shown; [ ] = remark or other dose. Unless noted, calls come from the whole dose curve; as a rule, active = well fitted curve in the direction sought with a large enough effect; inconclusive = small, poorly fitted or top-dose-only effect, or another doubt; inactive = no such curve, though single readings can be large; an effect the other way counts as inactive or inconclusive. % is set by controls: 0 for no effect and ±100 for the full control effect.

SMILES	CtBP-E1A inh	Six1-Eya2 blk	IL-1B inflam inh	TDP1 cell noCPT	DT40 TDP1 CPT	TDP1 inh
COC(=O)c1cccc(NC(=O)c2ccc3c(c2)C(=O)N(C(C)(C)C)C3=O)c1	-24.7	0.0	-53.6*	?	-4.7%	.
CCOc1ccc(NC(=O)c2cnn(-c3ccc(C)c(C)c3)c2C2CCN(C(=O)OC(C)(C)C)CC2)cc1	.	.	.	16.4µM*	16.4µM*	5.8%
Cn1c(=O)c2c(nc(-n3ccnc3)n2Cc2ccc(Cl)cc2Cl)n(C)c1=O	34.0	-3.4	-25.9	?	?	8.2%
COc1cc(C(=O)Nc2ccc(N3CCN(C(=O)c4ccc(C)cc4)CC3)cc2)cc(OC)c1OC	-12.1	-9.5	-26.2	14.6µM*	20.6µM*	-0.5%
O=C(Cn1c(=O)sc2ccccc21)N1CCOCC1	3.1	4.3	11.1	-3.8%	1.2%	3.0%
CC(=O)N=c1c(C#N)cc2c(=O)n3cccc(C)c3nc2n1CCCOC(C)C	-16.4	-1.4	25.4	-29.0%	1.2%	2.5%
COc1ccccc1CCC(=O)OCC(=O)Nc1ccc(C(N)=O)cc1	-1.3	-8.3	19.0	-99.2%	14.6µM*	4.6%
CCN(CC)C(=O)Oc1cc(=O)n(C)c2ccccc12	-4.0	8.2	8.7	-5.7%	-20.4%	3.8%
CCCCN(CC)CCNC(=O)CCn1cnc2onc(-c3ccc(F)cc3)c2c1=O	.	.	.	23.1µM*	25.9µM*	0.0%
Nc1ncnc2c1ncn2[C@@H]1O[C@H](CNCc2c(OCc3ccccc3F)ccc3ccccc23)[C@@H](O)[C@H]1O	-5.0	-0.8	-58.3*	?	?	2.0%
O=C(NCCc1ccccc1)c1nc2nc(-c3cccs3)cc(C(F)(F)F)n2n1	?	?	-0.1	29.1µM*	20.6µM*	7.5%
COc1ccc(-c2cc(NC(C)=O)c3ncc(-c4ccccc4)n3c2)c(OC)c1	-9.9	-14.7	-25.8	-83.3%	?	.
Cc1cccc(C)c1OCc1cc(C(=O)NCc2cn(C)nc2C)no1	0.5	-2.3	9.2	?	18.4µM*	-0.3%
CCc1ccc(OCC(=O)N(Cc2ccco2)Cc2ccccc2Cl)cc1	.	.	.	13µM*	?	2.5%
O=C(O)Cc1csc(-c2ccc(F)cc2)n1	?	-4.8	9.2	-4.6%	1.2%	2.6%
CCOc1ccc(C(C(=O)NC2CCCC2)N(CCCO)C(=O)c2ccc(-c3ccccc3)[nH]2)cc1 (centres undefined)	.	-15.7	-20.8	18.4µM*	20.6µM*	7.7%
CC(C)(C)c1ccc(O)c(O)c1	4.0	0.8	-81.0*	?	34.4µM*	1.2%
O=C(N/C(=C/c1ccc(Br)cc1)C(=O)N1CCCC1=O)c1ccco1	-93.3*	-10.4	?	-0.2%	2.2%	0.0%
CNC(=O)N(O)C1N(NC(=O)Nc2ccccc2)C(=S)SC1(C)C (centres undefined)	7.0	0.7	-3.7	-28.5%	-7.1%	.
CCC(=O)O[C@@]1(C(=O)CCl)[C@@H](C)C[C@@H]2[C@H]3CCC4=CC(=O)C=C[C@@]4(C)[C@]3(F)[C@@H](O)C[C@@]21C	.	.	.	.	.	15.4%[21 µM]
Cn1ccnc1C1CCCCN1C(=O)c1cc(COc2ccc(F)cc2F)on1 (centres undefined)	1.2	6.7	-0.7	13µM*	?	.
Cn1nc(-c2ccc(Cl)cc2)c2cc(C(=O)NCCCN3CCOCC3)sc21	-7.9	-20.3	0.0	18.4µM*	16.4µM*	0.0%
CCc1nc2ccc(C(=O)N3CCN(S(=O)(=O)CC)CC3)cn2c1N(CC)CCN(C)C	5.3	-1.6	22.6	-13.0%	0.4%	.
COCCN(C(=O)Cc1csc(-c2cccc(Cl)c2)n1)c1c(N)n(Cc2ccccc2)c(=O)[nH]c1=O	0.0	0.4	?	-7.9%	-13.7%	.
CC(C)c1ccc(NC(=O)CN2C(=O)COc3ccc(S(=O)(=O)N4CCCCC4)cc32)cc1	.	.	.	23.1µM*	?	0.0%
SMILES	CtBP-E1A inh	Six1-Eya2 blk	IL-1B inflam inh	TDP1 cell noCPT	DT40 TDP1 CPT	TDP1 inh
COc1ccc(-c2cn3nc(N4CCC(C(=O)NCc5ccc(F)cc5)CC4)sc3n2)cc1	.	.	.	?	-33.0%	1.2%
COCCn1ccc2c(OCC(=O)NCCc3ccccc3)cccc2c1=O	6.3	-0.1	11.4	?	-20.3%	-7.8%
COc1ccccc1CN(C)C(=O)C(c1ccccc1)c1ccccc1	3.9	1.2	-82.2*	13µM*	16.4µM*	.
COc1ccc(NS(=O)(=O)c2ccc(N3CCOCC3)c(NC(=O)c3cccc(F)c3)c2)cc1	4.0	-3.1	-28.8	8.2µM*	9.2µM*	2.6%
COc1ccccc1C(C)Nc1nc(-c2cccnc2)nc2ccccc12 (centres undefined)	?	-29.8	?	23.1µM*	18.4µM*	10.3%
CCCCN(CC)CCNC(=O)C1CCN(c2nnc(C)c3c(C)n(-c4ccc(C)cc4)nc23)CC1	.	.	.	20.6µM*	?	2.8%
Cc1ccc(C)c(NC(=O)CN(CCc2ccccc2)S(=O)(=O)c2ccccc2)c1	.	.	.	?	?	1.9%[2.28 µM]
CN1C[C@@H]2C(c3ccc(Cl)nc3)C3(c4ccccc4)CC2(C3)[C@H]1c1ccccc1 (some centres undefined)	-13.9	-20.5	-10.8	16.4µM*	20.6µM*	6.3%
CCc1ccc2c(c1)[C@H]1OCC[C@H]1[C@@H](c1cccs1)N2	-4.9	-9.0	23.5	7.31µM*	13µM*	0.0%
CN(C)c1ccc(/C=N\Nc2ccccn2)cc1	-28.3	?	-11.3	23.1µM*	20.6µM*	.
N#Cc1c(NC(=O)c2ccc(-c3ccccc3[N+](=O)[O-])o2)sc2c1CCCC2	-7.5	-2.2	?	?	-28.7%	8.3%
COCCNC(=S)Nc1ccc(N2CCOCC2)c(S(=O)(=O)Nc2ccc(Cl)cc2)c1	-3.0	-2.6	-3.0	10.3µM*	?	.
Cc1ccc(C(=O)/C=C\NCc2ccccc2)cc1	-1.3	-8.3	?	-4.8%	-16.9%	1.3%
O=C1c2ccccc2C(c2nnnn2-c2ccc3c(c2)OCCO3)N1Cc1ccc(F)cc1 (centres undefined)	0.0	25.3	42.0	?	?	.
CC1(OC(=O)c2ccco2)C(=O)C=C2C=C(C3CC3)OC=C2C1=O (centres undefined)	-0.3	-4.0	11.8	8.2%	-17.1%	5.0%
CC(C)(C)[C@@H]1COC(=O)[C@H](Cc2ccc(F)cc2)CC/C=C\C[C@@H](CC(=O)N(CCO)Cc2ccccc2)C(=O)N1	3.3	-0.8	-10.5	23.1µM*	5.8µM*	-0.1%
CCCNC(=O)c1cc(S(=O)(=O)N2CCc3ccccc32)ccc1F	12.6	4.2	-7.6	14.6µM*	5.17µM*	2.5%
O=C(CCS(=O)(=O)c1nc(-c2ccc3c(c2)OCO3)cc(C(F)(F)F)n1)Nc1ccccc1C(F)(F)F	.	.	.	23.1µM*	?	2.9%
OCC1OC(c2ccc(O)cc2O)C(O)C1O (centres undefined)	6.7	4.1	69.1	-4.4%	-6.3%	.
Cc1nnc(SCCn2c(N3CCN(C)CC3)nc3c2c(=O)n(C)c(=O)n3C)s1	-2.6	3.3	-15.9	-4.9%	-16.6%	4.2%

Assay outcomes deposited in PubChem BioAssay by National Center for Advancing Translational Sciences (NCATS).
